Results with a measured potency or affinity are listed apart. A number with no mark means an inactive call. The rule behind the calls is not given here.
assay: VEEV TC 83 infected cells, CPE inhibition, confirmatory, 50 µM top (AID 602455); settings: series mostly up to 50 µM; inhibition: at the top concentration

| SMILES | inhibition |
| --- | --- |
| O=C(Nc1nc2c(s1)CCCC2)c1cccs1 | -13.8% |
| O=C(Cc1cccs1)Nc1nc2ccccc2s1 | -7.05% |
| O=C(Cc1cccs1)Nc1nccs1 | -0.05% |

Reference: PubChem BioAssay AID602455 (Southern Research Specialized Biocontainment Screening …, 2012)
